Source: PubChem (several laboratories)
Shown are actives, neighbours in structure and some others; about 7.2% of the full set was active somewhere.
AHR activator: human AHR activation; AID 2796; 320,000 compounds, 2.5% hits; AHR-responsive luciferase reporter cells, luminescence; activation, % at 5 µM; in the data active means activation above about 47%;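 further: 0% = vehicle wells and 100% = reference agonist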
A1 inh: inhibitors of the anti-apoptotic protein A1, read as caspase activation; MEF A1-2A-BIM cells, Caspase-Glo 3/7 luminescence, 3 h; percent of clofoctol response, vehicle zero; caspase activation, % (concentration not given with the values); 330,000 compounds, 0.066% hits; AID 2462;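 active means over half of replicate activation scores above 10%, or exactly half above 10 with the replicate mean above 10; inconclusive means replicate mean below 10 yet half the replicates above 10; inactive means over half of replicates below 10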
Efflux pump mplx: inhibitors of Candida antifungal efflux pumps expressed in yeast; S. cerevisiae Candida pump triplex, Nile Red efflux; inhibition, % at 10 µM; 330,000 compounds, 0.44% hits;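 active means plate passing quality check with inhibition over a set limit, or well fluorescence over plate mean plus 4 SD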;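 further: Nile Red retained in pooled yeast measured as flow cytometry median fluorescence; 0% = buffer negative control and 100% = Enniatin B positive control; higher means more Nile Red kept so more efflux inhibition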
ALR H2O2 inh: human ALR oxidase inhibition via reduced H2O2; P55789; purified ALR, DTT oxidation, H2O2 HRP-luminol luminescence; inhibition, % (test concentration not listed); 290,000 compounds, 3.8% hits; AID 485317;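 active means mean replicate inhibition above about 79%, with every replicate also reaching it, limit read from the data; inconclusive means only one of the two criteria met; inactive means mean below limit and not every replicate reaching it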
Target sequence (P55789 whole entry, looked up): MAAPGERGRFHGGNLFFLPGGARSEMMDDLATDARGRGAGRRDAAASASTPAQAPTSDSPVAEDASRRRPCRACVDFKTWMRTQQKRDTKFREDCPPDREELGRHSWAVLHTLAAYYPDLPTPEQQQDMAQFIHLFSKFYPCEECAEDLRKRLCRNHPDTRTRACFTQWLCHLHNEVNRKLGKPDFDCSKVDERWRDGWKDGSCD
SUMO Mot1 rescue: SUMOylation pathway inhibition by Mot1-301 growth rescue | S. cerevisiae Mot1-301 growth rescue, ATP luminescence, 38.5C; percent above DMSO median, 100 means doubled | AID 2716 | growth rescue, % at 18.8 µM | 320,000 compounds, 1% hits;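 active means every valid replicate shows activation above 250% relative to neutral control wells; inactive means the rest, any valid replicate at or below 250%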;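 further: OY570 slx delta 5 strain wells were the positive control but not used for scaling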
VLA-4 inh: inhibition in a human VLA-4 binding assay | VLA-4 expressing cells, ligand binding flow cytometry | 330,000 compounds, 0.2% hits | inhibition, % (about 7 µM as worked out from the volumes in the protocol) | AID 2557 | P13612; in the data active means inhibition above about 50%
The depositor's hits bear a star; ? = inconclusive; · = no result shown.

SMILES | AHR activator | A1 inh | Efflux pump mplx | ALR H2O2 inh | SUMO Mot1 rescue | VLA-4 inh
C(=C\c1ccco1)/C1=NN(c2ccccc2)C(c2ccco2)C1 (centres undefined) | 0 | 0 | 1.4* | 59 | 24 | -369
O=c1c(Cl)c(N2CCN(c3ccc(F)cc3)CC2)cnn1C12CC3CC(CC(C3)C1)C2 | 4 | 1 | 0 | 77* | -3 | 4
Cn1c(=O)c(C(=O)NNC(=O)c2ccccc2F)c(O)c2ccccc21 | 66* | -1 | 0 | · | 282 | 12
CCN(CC)c1ccc(/C=N/N=C(N)N)c(O)c1 | 19 | 0 | 0 | 76* | 123 | 40
Cc1noc(/C=C/c2ccco2)c1S(=O)(=O)N1CCC(C(=O)N2c3ccccc3CC2C)CC1 (centres undefined) | -8 | 0 | 0 | -11 | 5 | 3
O=C(CCc1c[nH]c2ccccc12)NCCc1ccccc1 | 1 | 0 | 0 | 0 | 192 | -5
Cn1ccnc1SCc1ccc([N+](=O)[O-])cc1 | 2 | 1 | 0 | 99* | -4 | -2
Cc1ccc2nc(-c3cccc(S(=O)(=O)N(C)C)c3)cn2c1 | 26 | 0 | 0 | 99* | -3 | 7
COc1cccc(N2CCN(C(=O)C3CCCN(c4ncnc5c4nc4n5CCCCC4)C3)CC2)c1 (centres undefined) | 6 | -2 | 0 | 8 | 3 | 1
CCOc1ccccc1NC(=S)N1CCN(c2ccccc2)CC1 | 3 | 1 | 0 | 98* | 0 | 6
O=C(Cc1ccc(Cl)cc1)NNC(=S)NC(=O)c1cccs1 | 0 | 0 | 0 | 98* | 166 | 16
COc1ccc(C2C(C(=O)c3ccc(C)o3)=C(O)C(=O)N2c2cc(C)on2)cc1OC (centres undefined) | 0 | 0 | 0 | 3 | -9 | 0
CCOCCCNC1=C(Cl)C(=O)c2ccccc2C1=O | 40 | 0 | 0 | -59 | 13 | -9
O=C(N/N=C/c1cc2c(cc1Br)OCO2)c1ccccn1 | 36 | -7 | 0 | -14 | 25 | 6
Cc1c(N=NC2=C(O)CCCC2=O)c(=O)n(-c2ccccc2)n1C | 51* | 0 | 0 | -19 | -17 | 7
Cc1ccc(C)c(NC(=O)c2ccc(OCc3c(C)noc3C)cc2)c1 | -5 | -1 | 0 | -12 | 4 | 10
O=C(O)C1C(c2ccccc2)C(C(=O)Oc2ccc(O)cc2)C1c1ccccc1 (centres undefined) | -1 | 0 | 0 | 94* | -8 | 6
CCn1c(=O)n(CC)c2cc(N3CCCC3)c(NC(=O)c3ccc(C)cc3)cc21 | 7 | 0 | 0 | 99* | 82 | 7
CC(CN1CCN(c2ccccc2)CC1)c1ccccc1 (centres undefined) | -4 | 1 | 0 | 98* | -13 | 8
O=C1Nc2ccccc2/C1=C/C(=O)c1cccs1 | 118* | 0 | 0 | 8 | 8 | 12
CCc1nnc(NC(=O)CSc2nncc(=O)n2N)s1 | 8 | -1 | 0 | ? | 136 | 3
CCOc1cc(-c2cc(-c3ccc(C)o3)nc(N)c2C#N)ccc1O | 2 | 0 | 0 | 80* | 2 | 7
CC1CC(C)CN(S(=O)(=O)N2CCCC(C(=O)NC(C)c3ccccc3)C2)C1 (centres undefined) | -1 | 0 | 0 | 0 | 14 | 16
O=C(CSc1nc2ccc(NC(=O)c3ccccc3C(=O)O)cc2s1)Nc1ccc(F)c([N+](=O)[O-])c1 | 8 | 0 | 0 | · | 13 | 2
O=C(COc1ccc(Cl)cc1)N1CCN(C(=O)c2cccs2)CC1 | 2 | -1 | 0 | · | -17 | 16
SMILES | AHR activator | A1 inh | Efflux pump mplx | ALR H2O2 inh | SUMO Mot1 rescue | VLA-4 inh
Cc1ccsc1C1NC(=O)c2c(sc3c2CCCC3)N1 (centres undefined) | 114* | -12 | 0 | -23 | -11 | -10
O=C(NC(=S)NCCN1CCOCC1)c1ccc(F)cc1 | 3 | -1 | -1 | 4 | 21 | 5
O=C(CSc1nnc(C2CC2)n1-c1ccccc1)N1CCNC1=O | -1 | -1 | 0 | -2 | -9 | 1
Cc1cc(/C=C\c2ccccc2)nc2ccccc12 | 62* | 1 | 0 | -2 | 160 | 19
COc1ccc(C=Nc2ccc3[nH]ncc3c2)c(O)c1 | 3 | 0 | 0 | 90* | 51 | 4
CCn1c(C2CCN(S(=O)(=O)c3ccc(OC)cc3)CC2)n[nH]c1=S | -3 | 0 | 0 | · | 9 | 0
O=C1CC(=O)N(c2ccccc2)N1c1ccccc1 | -2 | 0 | 0 | 97* | -5 | -4
O=C1NC[C@@H](Cc2cccc3ccccc23)N(CCCCC2CCCCC2)C1=O | 2 | 0 | 0 | 5 | -5 | 5
Cn1ncc([N+](=O)[O-])c1C(=O)N/N=C/c1c[nH]c2ccccc12 | 70* | 0 | 0 | 7 | -9 | -31
Cc1ccccc1OCC(=O)NNC(=S)NC(=O)c1ccco1 | 7 | 0 | 0 | 98* | -5 | 7
O=C(CCc1cn2ccccc2n1)NC1CCCc2c1cnn2-c1ccccc1F (centres undefined) | 1 | -1 | 0 | -4 | 15 | -93
COc1ccc(CCNC(=O)c2c(O)c3c([nH]c2=O)CCCC3)cc1 | 0 | 0 | 0 | -17 | 60 | -3
Cc1c(NC(=O)C(=O)/C=C(\O)c2ccc(Cl)cc2)c(=O)n(-c2ccccc2)n1C | -2 | 0 | 0 | 30 | 294* | 3
Cn1nc(-c2ccc(Cl)cc2)c2cc(C(=O)N3CCCC3)sc21 | 50* | -1 | 0 | 19 | -15 | 6
O=S(NCc1ccco1)C12CC3CC(CC(C3)C1)C2 (centres undefined) | -3 | 0 | 0 | -3 | 2 | 11
O=C(NCc1nnc(SCC(=O)N2CCCc3ccccc32)n1-c1ccccc1)c1cccc2ccccc12 | 1 | -1 | 1 | -4 | 5 | 2
CCCc1nc(SCC(=O)N2CCC(C)CC2)c2c(=O)n(C)c(=O)n(C)c2n1 | 1 | 0 | 0 | 6 | -15 | 0
O=C(Cc1ccc(Cl)cc1)N/N=C/c1cccc(O)c1 | 3 | 0 | 0 | 31 | 10 | 14
Clc1ccc(Cl)c(OCCN2CCCC2)c1 | 0 | 1 | 0 | 1 | 77 | 3
CC(=O)NN1C(=O)/C(=C\c2ccc(O)cc2)SC1=S | -2 | -5 | 0 | 99* | 38 | -8
O=C(COc1ccc(Br)cc1Cl)c1ccc[nH]1 | 0 | -3 | 0 | -48 | 13 | 15
